TGFb inhibitor: TGF-b pathway inhibition; AID 588855; 1.2% of 410,000 active; Potency, µM (doses to about 46.1 µM), without a hit: at the top dose activity, negative = inhibition, most hits filed as inhibitors; HepG2 CAGA-GFP TGF-b/SMAD3 reporter, GFP fluorescence, 18 h; TGF-beta stimulated, 500 pg/mL final; note: potency is the fitted concentration of half-maximal effect; % is set by controls: 0 for no effect and ±100 for the full control effect; nearly all actives have a fitted effect of over 65% in size
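Read-out: total well GFP (ex488/em500-530) summed from mean per-cell fluorescence. Cells: HEPG2 CAGA-GFP, 1% FBS DMEM, 18 h at 37 degrees C with 500 pg/mL final TGF-beta. Unstimulated wells served as the full-inhibition control; stimulated DMSO wells = 0%.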
D3 ag: activates the human D3 dopamine receptor. 0.58% of 410,000 active. D3R DiscoveRx beta-arrestin cells, luminescence, 90 min. max activation, %; in the data active = max activation above about 30%; note: 0% is about no effect
Target sequence (P35462 whole entry, looked up): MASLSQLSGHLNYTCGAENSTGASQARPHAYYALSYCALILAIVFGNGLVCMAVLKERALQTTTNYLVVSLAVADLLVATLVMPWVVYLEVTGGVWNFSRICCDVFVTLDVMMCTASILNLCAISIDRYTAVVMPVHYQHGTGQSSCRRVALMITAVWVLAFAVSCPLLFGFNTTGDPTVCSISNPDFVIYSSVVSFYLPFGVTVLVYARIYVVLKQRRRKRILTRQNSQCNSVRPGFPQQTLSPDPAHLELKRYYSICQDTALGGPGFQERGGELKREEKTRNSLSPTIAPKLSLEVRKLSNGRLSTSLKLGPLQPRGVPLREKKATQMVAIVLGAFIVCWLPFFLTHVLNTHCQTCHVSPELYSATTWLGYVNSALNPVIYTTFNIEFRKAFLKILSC
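Agonist mode: compounds and dopamine controls were applied to plated cells for 90 min at 37 degrees C after an overnight attachment at 1500 cells/well. Luminescent read-out followed 30 - 60 minutes at room temperature with DiscoveRx detection reagent.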
ATXN viability: cell viability loss in ATXN counter-screen; AID 651635; Potency, µM (doses to about 56.7 µM), actives largely listed as cytotoxic; 0.49% of 400,000 active; S2 cells (HEK-293 line with an ATXN2-luciferase reporter) viability, CellTiter-Fluor protease fluorescence, 24 h; note: potency is the fitted concentration of half-maximal effect; nearly all actives have a fitted effect of over 40% in size
DRD3 antagonist: antagonists of human D3 dopamine receptor | P35462 | D3R cells, DiscoveRx beta-arrestin luminescence, antagonist mode; stronger effect = lower value | max response, negative = inhibition, % | 2.5% of 360,000 active; in the data active = max response below about -50%; inconclusive = no clear call, values can overlap the other calls; note: % is set by controls: 0 for no effect and ±100 for the full control effect
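Cells plated overnight at 1500 cells/well, then exposed to library compounds with dopamine controls for 90 minutes at 37 degrees C. DiscoveRx reagent added for 30–60 minutes at room temperature; luminescence read, quantitative HTS format.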
ATXN2 expr inh: ATXN2 expression inhibition; 0.72% of 360,000 active; HEK-293 ATXN2-luciferase reporter, luminescence, 24 h; Potency, µM (doses to about 57 µM), for inactives: at the highest dose activity change, negative = inhibition, actives largely listed as inhibitors; note: potency is the fitted concentration of half-maximal effect; % is set by controls: 0 for no effect and ±100 for the full control effect; nearly all actives have a fitted effect of over 55% in size
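qHTS (up to 57 uM final) was run with 24 h compound exposure of reporter cells at 37 °C. Each well was multiplexed: SteadyGlo luminescence measured ATXN2-luciferase expression after a fluorogenic Gly-Phe-AFC viability readout (25 uM final).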
HepG2 tox-1: counter-screen for TGF-b inhibitors: cytotoxicity in HepG2 cells. HepG2 CAGA-GFP viability, ATP luminescence, 18 h. Potency, µM (titrated, usually from 46.1 µM), inactives show at the top dose activity change, negative = cytotoxicity, usual class: cytotoxic. 0.76% of 410,000 active. AID 588856; note: potency is the fitted concentration of half-maximal effect
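CellTiter-Glo luminescence gave cytotoxicity after 18 hours at 37 degrees C. The cells were HepG2 CAGA-GFP in 1% FBS DMEM, stimulated with 500 pg/mL TGF-beta after compound addition. %Activity was normalised to no-cell wells (complete cell-killing) and DMSO (no toxicity), and curves were fitted and classified.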
TGFb CAGA inh: confirmation of TGF-b signaling inhibitors in HepG2 reporter cells; shares compounds with TGFb inhibitor; HepG2 CAGA-GFP TGF-b reporter, GFP fluorescence, 18 h; cells stimulated with TGF-beta, 500 pg/mL; Potency, µM (titrated, usually from 46.1 µM), for inactives: at the top dose activity, negative = inhibition, actives largely listed as inhibitors; 63% of 1,600 active; AID 720534; note: potency is the fitted concentration of half-maximal effect; % is set by controls: 0 for no effect and ±100 for the full control effect; nearly all actives have a fitted effect of over 65% in size
HepG2 tox-2: HepG2 cytotoxicity, TGF-b inhibitor counterscreen; shares compounds with TGFb inhibitor; HepG2 CAGA-GFP viability, ATP luminescence, 18 h; cells stimulated with TGF-beta, 500 pg/mL; AID 720535; Potency, µM (series often up to 46.1 µM), for inactives: at the top dose activity, negative = cytotoxicity, usual class: inhibitors; 27% of 1,600 active; note: potency is the fitted concentration of half-maximal effect; % is set by controls: 0 for no effect and ±100 for the full control effect; nearly all actives have a fitted effect of over 70% in size
CCL64 TGFb inh: TGF-b inhibition, CCL64 orthogonal assay; CCL64 CAGA-GFP reporter, TGF-b stimulated, GFP fluorescence, 18 h; 41% of 1,600 active; Potency, µM (highest dose often 46.1 µM), without a hit: at the highest dose activity, negative = inhibition, most hits filed as inhibitors; shares compounds with TGFb inhibitor; note: potency is the fitted concentration of half-maximal effect; nearly all actives have a fitted effect of over 65% in size
COP TGFb inh: TGF-b inhibition validated with COP promoter | shares compounds with TGFb inhibitor | HepG2 COP-GFP TGF-b reporter, GFP fluorescence, 18 h; cells stimulated by added recombinant TGF-beta | Potency, µM (top dose mostly 46.1 µM), without a hit: top-dose activity, negative = inhibition, hits mostly inhibitors | 3% of 1,600 active; note: potency is the fitted concentration of half-maximal effect; nearly all actives have a fitted effect of over 70% in size
Starred values were filed as active, the others as inactive; i = inactive; ? = inconclusive; · = not tested or not shown. Sampled rows, rich in hits. Any-hit rate of the full collection: about 4.7%. Unless noted, calls come from the whole dose curve; as a rule, active = well fitted curve in the direction sought with a large enough effect; inconclusive = small, poorly fitted or top-dose-only effect, or another doubt; inactive = no such curve, though single readings can be large; an effect the other way counts as inactive or inconclusive.

SMILES	TGFb inhibitor	D3 ag	ATXN viability	DRD3 antagonist	ATXN2 expr inh	HepG2 tox-1	TGFb CAGA inh	HepG2 tox-2	CCL64 TGFb inh	COP TGFb inh
CCOC(=O)c1cnc2c(ccc3ccccc32)c1Nc1ccc(N(C)C)cc1	26%	6	i	·	21%	2%	·	·	·	·
CS(=O)(=O)NC1CCN(Cc2ccccc2)CC1	5%	-9	i	?	-2%	-4%	·	·	·	·
CCc1nc2c(OCC3CCCCC3)cccn2c1N(C)C(=O)c1ccc(OC)cc1	?	-18	?	?	-11%	-5%	·	·	·	·
O=C1[C@@H](Oc2ccccc2)[C@@H](c2cnc3ccccc3c2)N1c1ccccc1	11µM*	-11	?	40	-29%	-22%	21µM*	-8%	16µM*	-8%
Cc1ccc(NC(=O)Cn2c(-c3cncs3)nc3ccccc32)c(Br)c1	0%	1	·	·	·	-3%	·	·	·	·
C[C@]12c3[nH]c4cc(-c5ccco5)ccc4c3CCN1C(=O)[C@@H](CC(=O)NCCC1=CCCCC1)C[C@@H]2C(=O)N1CCOCC1	11µM*	11	?	7	0%	3%	?	?	?	50%
COc1ccc(Cl)cc1NC(=O)CSc1c2c(nc3ccccc13)CCC2	?	4	·	·	·	-37%	·	·	·	·
CC1CCCN(S(=O)(=O)c2ccc(S(=O)(=O)NC(C)c3cccs3)cc2)C1 (centres undefined)	?	-2	i	-10	-7%	-15%	?	-11%	3%	-4%
CCCCc1ccc(NC(=O)CN(C)CC(=O)Nc2ccccc2Cl)cc1	22µM*	3	i	-3	-10%	-33%	?	3%	?	1%
CCOc1cc(/C=C\[N+](=O)[O-])ccc1OCC(=O)Nc1ccccc1C	7.9µM*	0	?	-26	·	8.9µM*	2.9µM*	8.2µM*	2.9µM*	?
CCO[C@H]1OC(C(=O)Nc2ccccc2)=C[C@@H](c2ccc(C(F)(F)F)cc2)[C@@H]1CCCO	14µM*	9	?	23	?	-19%	?	-29%	?	25%
Cc1cccc(N(C)C(CNS(=O)(=O)c2ccccc2)c2ccccc2)c1 (centres undefined)	?	4	?	·	?	-67%	·	·	·	·
CCOC(=O)CSc1nc2sc(C)c(C)c2c(=O)[nH]1	0%	2	i	12	6%	-3%	·	·	·	·
CC[C@]12c3[nH]c4ccc(Cl)cc4c3CCN1C(=O)[C@@H](CC(=O)NCC13CC4CC(CC(C4)C1)C3)C[C@@H]2C(=O)N1CCN(C(=O)c2ccco2)CC1	13µM*	-17	?	?	25µM*	-2%	12µM*	?	?	67%
C=CC[C@@H](CC(=O)N(CCO)Cc1ccccc1)C(=O)N[C@H](COC(=O)[C@@H](CC=C)Cc1ccc(F)cc1)Cc1c[nH]c2ccccc12	?	-24	?	8	0%	-13%	·	·	·	·
Oc1ccc(C23CC4CC(CC(C4)C2)C3)cc1O	-21%	1	·	24	·	-3%	·	·	·	·
CCCOc1ccc(C(=O)CCN2CCN(C(=O)OCC)CC2)cc1	16µM*	-7	?	-26	?	-45%	8.2µM*	21µM*	18µM*	23µM*
O=C1C(Nc2ccccc2)=C(NS(=O)(=O)c2ccccc2)C(=O)c2ccccc21	6.3µM*	-29	i	-12	4%	-54%	?	-29%	4%	2%
CC(CN1CCOCC1)OC(=O)C(C)(c1ccccc1)c1ccccc1 (centres undefined)	0%	-6	i	?	-6%	-36%	·	·	·	·
CCCS(=O)(=O)c1ccc(COC(=O)c2ccc(NC(C)=O)cc2)cc1	?	-3	i	0	13%	0%	1%	7%	2%	-14%
O=[N+]([O-])c1cc(Cl)ccc1N1CCN(c2ccccc2O)CC1	7.1µM*	15	?	1	-11%	-11%	?	-6%	-7%	-3%
O=C(NC(c1ccccc1)c1ccc2ccccc2n1)C1CCN(CCOc2ccc(Cl)cc2Cl)CC1 (centres undefined)	10µM*	-8	i	-22	?	-93%	?	18µM*	?	?
COc1cccc(-c2nc(N3CCCCC3)c3ccccc3n2)c1O	11µM*	11	i	40	3%	12%	18µM*	?	?	78%
COc1cc(=O)n2c(c1C(=O)N(C)Cc1cscn1)CCN(C(=O)c1ccc(C)cc1C)CC2	·	·	i	·	·	·	·	·	·	·
OCCN1CCN(Cc2ccc3c(c2)CN(Cc2cnc(-c4ccccc4)s2)CCO3)CC1	·	·	i	·	·	·	·	·	·	·
